In all, about 48,000 compounds went through this assay and about 13,000 (27%) showed an effect of 50% or more. The list shows a part of the results.
test system: Wolbachia pipientis; assay: Anti-Wolbachia Cell-Based Screen; format: functional; parameters: scale not given: in the data most compounds retested in dose-response had high values; conditions: 5 µM

Row | SMILES | Percent Effect
1 | Cc1cccc2nc(C(=O)N3CCC(Nc4cccnn4)CC3)cn12 | -6.08%
2 | CC(C)NC(=O)C1c2c(ncn2C(C)C)CCN1Cc1ccccc1.O=C(O)C(F)(F)F (configuration not stated) | -4.449%
3 | CN(CCC(=O)N1CCCC(Cc2cccnc2)C1)Cc1cccnc1 (configuration not stated) | 128.2%
4 | O=C(CCn1c(=O)oc2ccccc21)NCC(O)c1ccc(Cl)cc1 (configuration not stated) | 131.9%
5 | COCC(=O)N1CC(C(=O)NCC2CC2)C2(CCOCC2)C1 (configuration not stated) | 104.6%
6 | CC(=O)N(Cc1ncc(C(C)C)o1)C1CCN(CCn2cccn2)C1 (configuration not stated) | 8.925%
7 | COC(=O)c1cccc(C(=O)N2CCN(c3cc(C)ccc3C)CC2)n1 | 123.5%
8 | Cn1cc(S(=O)(=O)NCC2CCN(C(=O)c3ccoc3)CC2)cn1 | -16.26%
9 | CCn1nc(C)c(CN2CCCC(c3ccc(C(=O)O)cc3)C2)c1C (configuration not stated) | 3.316%
10 | NC(=O)c1cn[nH]c1C1CCCN1C(=O)c1cnccn1 (configuration not stated) | 109.9%
11 | CCCC(C#N)NC(=O)COC1CCCCC1 (configuration not stated) | -4.378%
12 | Cc1cccc(OC(C)C(=O)NCC2(N(C)C)CCCC2)c1 (configuration not stated) | 4.772%
13 | CCn1nnc2c1C(COCCN(C)C)CN(c1nncs1)C2 (configuration not stated) | -7.006%
14 | CNc1ncccc1CN1CCC1c1cc(N)nc(C)n1 (configuration not stated) | 93.93%
15 | CC1c2ncc(CNC(=O)C3CC3)n2CCN1Cc1cccnc1.O=C(O)C(F)(F)F.O=C(O)C(F)(F)F (configuration not stated) | 100.5%
16 | O=C(NCCCNCC1CNc2ccnn2C1)c1ccccc1 (configuration not stated) | -22.14%
17 | COc1cc(C(=O)NC2COc3ccccc3C2)ccc1OCC(N)=O (configuration not stated) | 16.72%
18 | COC(=O)C(C)N(Cc1cc(C)on1)C1CC1 (configuration not stated) | -2.266%
19 | Cc1nc(CN2CCCn3c(nc(Cn4ccnc4)cc3=O)C2)cs1 | 17.01%
20 | Cn1cc(C(C)(O)CNC(=O)c2cc(Br)cn2C)cn1 (configuration not stated) | 0.5421%
21 | CC(CCc1ccccc1F)C(=O)NS(C)(=O)=O (configuration not stated) | -12.84%
22 | CC(C)(C)n1cc(CNC2CCN(C(=O)c3ccncc3)CC2)cn1 | -2.234%

Row | SMILES | Percent Effect
23 | COCCN1CCCC2(CCN(c3ccsc3)C2=O)C1.O=C(O)C(F)(F)F (configuration not stated) | -26.52%
24 | O=C(CCOc1ccccc1F)N1CCCCC1Cn1cccn1 (configuration not stated) | 114.4%
25 | Cc1ccccc1OCC(O)CN1CCC(Cn2cccn2)CC1 (configuration not stated) | 111.1%
26 | O=C(CN1CCSCC1c1ccccc1)N1CCOCC1 (configuration not stated) | -10.11%
27 | CCn1c(C)nnc1SCCNC(=O)c1cnc(N(C)C)nc1C | -11.93%
28 | CC1(C)COCCN1C(=O)Cc1csc(Cc2ccccn2)n1 | -7.387%
29 | CCN(CC)C1CCN(C(=O)NCc2nncn2CC)CC1 | 7.856%
30 | Cn1ccc(C(=O)NC2CCC23CCN(CC2CCOCC2)CC3)c1.O=C(O)C(F)(F)F (configuration not stated) | 102.1%
31 | CCn1cc(S(=O)(=O)N(C)Cc2c(Br)cnn2CC)c(C)n1 | 5.348%
32 | COCCC(=O)N1CCc2c(CNc3ncccn3)cncc2C1.Cl | -6.28%
33 | Cc1ccccc1C(=O)N1CC[C@H](O)[C@@H](N2CCOCC2)CC1 | 126.5%
34 | O=C(Cn1cc(-c2ccccc2)cn1)NC(C1CC1)C1CC1 | 101.4%
35 | O=C(O)c1ccccc1-c1ccc(CN2CC(O)C2)cc1 | 128.6%
36 | O=C(C1CCCN(c2nc3ccccc3cc2CO)C1)N1CCCC1 (configuration not stated) | 10.01%
37 | CC(=O)c1ccc(N2CCCC(CO)(CCc3ccccc3)C2)nc1 (configuration not stated) | 11.39%
38 | O=CO.c1cc2nccc(CC3CCCN(Cc4c[nH]cn4)CC3)c2cn1 (configuration not stated) | 92.48%
39 | CS(=O)(=O)C1CCN(S(=O)(=O)c2ccc(F)c(F)c2)CC1 | 110.6%
40 | CC(C(=O)NCCOc1cccc(Cl)c1)n1cncn1 (configuration not stated) | -0.6619%
41 | CN(C)c1cccc(C(=O)Nc2cnn(Cc3ccncc3)c2)c1 | 11.2%
42 | Cc1ccc(N2CCC3(CCC(=O)N3Cc3ccncc3)CC2)nn1.O=C(O)C(F)(F)F | 117.9%
43 | Cc1cc(C(=O)N2CCc3[nH]cnc3C2C(=O)O)c(-c2ccccc2)o1 (configuration not stated) | -20.72%
44 | COCCN1CCC(NCc2c(C(C)C)nn(C)c2N(C)C)CC1 | -4.673%

Row | SMILES | Percent Effect
45 | O=C(Cc1ccc(F)cc1)NCc1ccc(C(=O)O)o1 | -2.994%
46 | COC(=O)c1ccc2ccn(CC3COCCO3)c(=O)c2c1 (configuration not stated) | -29.12%
47 | COC(=O)c1cccc(CNC(=O)NCCC(F)(F)F)c1 | -12.97%
48 | COC(=O)c1ccc(N2CCC(N(C)c3ccccc3)CC2)nn1 | -3.944%
49 | Cc1cccc(CN2C[C@@H](CN3CCCN(C)CC3)C[C@H](CO)C2)n1 | -14.48%
50 | COCCC1(C(=O)O)CCCN(Cc2cc3c(cc2C)OCO3)C1 (configuration not stated) | 0.3642%
51 | O=C1CCc2cc(S(=O)(=O)NC(=O)c3ccc4c(c3)CCO4)ccc2N1 | -17.2%
52 | CC(=O)N1CCOCC(Cc2ccc3c(ccn3C)c2)C1 (configuration not stated) | 138.8%
53 | Cc1ccc(NC2CCN(C(=O)c3ccc(Cl)o3)CC2)nn1 | -2.526%
54 | CN(CC(=O)N1CCCC1c1cnn(C)c1)c1ccc(Cl)cn1 (configuration not stated) | 7.888%
55 | CCc1nc(CN(CCc2ccccc2)C2CCN(C)CC2)no1 | 22.84%
56 | CN(C)C(=O)N1CCC(c2nc3ccc(-c4ccccc4)cn3n2)CC1 | 107%
57 | COC(=O)CSc1nnc2[nH]c(=O)c3c(n12)CCCC3 | -5.705%
58 | CC(NC(=O)Nc1ccccc1CN1CCOCC1)c1nnc(N)s1 (configuration not stated) | 1.041%
59 | CN(Cc1cc(=O)c(O)co1)C1CCCN(c2ccccc2)C1 (configuration not stated) | -2.476%
60 | CC(C)Oc1ncccc1CNC(=O)NC(C)c1cccs1 (configuration not stated) | 104.4%
61 | CC(C)(C)n1ncc(NCC(O)c2ccccc2)c(Cl)c1=O (configuration not stated) | 108.9%
62 | Cc1nnc2n1CC(CNc1cnc3ccccc3n1)CC2 (configuration not stated) | 0.6716%
63 | O=C(c1cc2c(s1)CCN2C(=O)C1CC1)N1CCCC1 | -2.581%
64 | O=C(NCCNc1cccnc1)C(c1cccnc1)N1CCCC1 (configuration not stated) | -8.824%
65 | CCn1nc(CC(C)C)cc1C(=O)N1C[C@H](O)[C@@H](N2CCCCC2)C1 | -3.036%
66 | CCCNC(=O)Nc1cc2c(cc1SC)OCCO2 | 21.87%

Row | SMILES | Percent Effect
67 | CCOC1CC2(CCN(C(=O)COC)CC2)c2cc(F)ccc21 (configuration not stated) | -4.976%
68 | CCN(Cc1nccn1C)C(=O)c1ccc(NCCc2c[nH]cn2)nc1 | -4.233%
69 | CN(C)S(=O)(=O)CCNc1ncc2c(n1)CCN2c1ccccc1 | -5.162%
70 | COc1cccc(CN(C)C(C)c2nccs2)c1OCCn1ccnc1 (configuration not stated) | -3.505%
71 | Cc1nc(C)n(CC2CCCN2Cc2cnc(C)s2)n1 (configuration not stated) | -0.1768%
72 | CO[C@H]1CNC[C@@H]1NC(=O)c1cc(C)nc2c(C)cc(C)cc12 | 0.2692%
73 | CN(C)Cc1cnc2n1CCN(C(=O)Cc1ccc(F)cc1)CC2.O=C(O)C(F)(F)F | -6.028%
74 | O=C(O)CCc1cc2n(n1)CCCN(C(=O)c1cc3ccccc3s1)C2 | 6.416%
75 | CS(=O)(=O)N1CCc2[nH]cnc2C12CCN(C(=O)c1cccnc1)CC2 | -96.76%
76 | COc1ccccc1CC1CCCN(CC(N)=O)C1 (configuration not stated) | -5.386%
77 | CCOc1ccccc1Nc1nc2c(C)nn(C)c2c(=O)n1C | -3.425%
78 | OCCN(Cc1cccnc1)c1ccc(Br)cn1 | -12.52%
79 | CC(C)Cc1cc(C(=O)NCC(O)CN2CCCCCC2)on1 (configuration not stated) | -21.74%
80 | Cc1cc(C(=O)N2CCCC(c3nccn3C)C2)cc(S(N)(=O)=O)c1C (configuration not stated) | 99.7%
81 | O=C1COc2ccccc2N1CCCn1cnnn1 | -11.05%
82 | CCN(CC1CCOC1)C(=O)c1nc(-c2ccco2)sc1C (configuration not stated) | 14.29%
83 | CC(NCc1ccncc1)c1cc(F)ccc1N1CCN(C)CC1 (configuration not stated) | -0.924%
84 | Cc1cc(CN2CCC(CNC(=O)Cc3ccc(F)cc3)C2)[nH]n1 (configuration not stated) | 4.609%
85 | CNC(=O)C(C)(C)N1CCC[C@H]1C(=O)NC1CCCC1 | 1.106%
86 | O=C(CO)N1C[C@H]2CC[C@@H]1CN(C1Cc3ccccc3C1)C2 | -7.791%
87 | CCc1nnc(CN(C)c2nc(C(C)C)nc3c2cnn3C)o1 | -14.59%
88 | CCN1CCCC(C)(C(=O)NCc2nncn2CCc2ccccc2)C1 (configuration not stated) | 118.3%

Row | SMILES | Percent Effect
89 | CC(C)n1ccnc1CN1CCCN(C(=O)c2cccnc2O)CC1 | 3.954%
90 | COCC(=O)N1CCN(C(C)=O)C[C@@H]1C(=O)OC | 18.89%
91 | Cc1cnn(CCC(=O)N2CCCN(c3cccnn3)CC2)c1 | 7.961%
92 | O=C(c1ncn2c1CNS(=O)(=O)c1ccccc1-2)N1CCOCC1 | -11.97%
93 | Cc1nn(C)c(N(C)C)c1CNCc1cccnc1-n1cncn1.Cl | 6.556%
94 | CCC(C(=O)N(Cc1ccccn1)C1CCCCC1)n1cccn1 (configuration not stated) | 5.317%
95 | CC(=O)N1CC(=O)N(c2ccsc2)CC12CCN(Cc1ccccn1)C2.O=C(O)C(F)(F)F (configuration not stated) | -6.842%
96 | N#CC1(NC(=O)c2nccc3ccccc23)CCC1 | 2.644%
97 | Cc1cccc(CC(=O)NCCCOC(C)C)c1 | 4.055%
98 | O=C(CCc1cn[nH]c1)N1C[C@@H](CN2CCCCCC2)[C@@H](CO)C1 | 3.932%
99 | COc1ccc2c(c1)CC(NCc1cccc(CO)c1)CC2 (configuration not stated) | -7.175%
100 | Cc1ccc(CN2CCn3cc(CN(C)Cc4ccco4)nc3C2)o1.O=C(O)C(F)(F)F.O=C(O)C(F)(F)F | 18.64%
101 | CC(C)[C@@H]1CN(Cc2ccccc2C#N)C[C@H]1C(=O)O | -3.453%
102 | CN1[C@@H](C(=O)NCC2CC2)C[C@H]2CN(Cc3cccc(C#N)c3)C[C@H]21.O=C(O)C(F)(F)F.O=C(O)C(F)(F)F | 99.16%
103 | CCC(c1ccccc1)N1CCN(C(=O)c2cc(C(N)=O)c[nH]2)CC1 (configuration not stated) | -8.4%
104 | O=C(CN1CCCC1c1nc(-c2ccccc2)no1)N1CCOCC1 (configuration not stated) | 6.777%
105 | O=C(C1CC1)N1CCC(c2nc(-c3ccccc3)n[nH]2)CC1 | -8.829%
106 | CN(CCO)c1ncc(-c2ccc(NC(=O)[C@@H]3CCCCN3)cc2)cn1 | 112.4%
107 | OCc1c(Cl)ncn1-c1ccc(F)cc1 | 124.8%

Source: ChEMBL document CHEMBL3988442, “University of Dundee, Small-Polar-MMV Screening Library” (2021)
